Data from PubChem BioAssay AID1950 (The Scripps Research Institute Molecular Screening Center, 2009).
About 1,000 (0.33%) of roughly 300,000 compounds were called active. Rule as the data show it: active = inhibition above about 28%; inactive = the rest. This excerpt belongs to a sample that is enriched for actives.

Test system: EBNA-1 (Epstein-Barr virus nuclear antigen 1), Human herpesvirus 4
Assay: EBNA-1 DNA-binding inhibitors, primary screen, biochemical, fluorescence polarization (AID 1950)
Conditions: at 14.8 µM, active compounds read high

inhibition, active:
O=C(COc1ccc(/C=N/NC(=O)c2ccc(O)cc2)cc1)Nc1ccc([N+](=O)[O-])cc1 52.6%, Cc1ccc2nc(-c3ccc(NC(=O)CN(C)S(=O)(=O)c4ccccc4)cc3)sc2c1 72.6%, COC(=O)C1=CN(Cc2ccc(OC)cc2)C=C(C(=O)OC)C1c1ccc(O)c(OC)c1 28.7%, C/C(=N\N=C(N)N)c1ccc(Cl)cc1 39.1%, COC(=O)CSc1nc(C)c2ccc(OC)cc2n1 78.5%

inhibition, inactive:
COc1cccc(CNS(=O)(=O)c2csc(C(N)=O)c2)c1 -4.82%, COc1ccc(C(=O)N[C@H](C(=O)NCc2ccccc2)C(C)C)cc1 5.98%, Cc1cc(C)cc(NC(=O)NCc2ccccn2)c1 -7.86%, CC(=O)Nc1ccc(NC(=S)NC(=O)c2ccc([N+](=O)[O-])c(C)c2)cc1 -0.91%, CCN(CC(=O)Nc1c(F)cccc1F)C(=O)CN1c2cccc3cccc(c23)S1(=O)=O -4.49%, O=C(CCS(=O)(=O)c1ccccc1)NC1CCCC1 -3.67%, NC(=O)C(Cc1ccccc1)NC(=O)C12CC3CC(CC(C3)C1)C2 (stereo not drawn) 3.55%, O=C(Nc1ccc(C2CC2(Cl)Cl)cc1)c1cccc([N+](=O)[O-])c1 (stereo not drawn) -4.52%, Cc1ccccc1NC(=O)C(C)OC(=O)CCC(=O)N(CC(C)C)c1c(N)n(CC(C)C)c(=O)[nH]c1=O (stereo not drawn) -7.69%, O=C(N/N=C/c1sc(N2CCCCC2)nc1-c1cccs1)c1cccnc1 -5.56%, CCCCNC(=O)c1onc(CSc2cccc(OC)c2)c1C(=O)O 8.58%, O=C(NCCOc1cccnc1)c1ccc(OC2CCN(Cc3ccccn3)CC2)cc1 6.33%, COc1ccc2nc(SCc3ccccc3)nc(C)c2c1 11.4%, CCCCCCCCCCCCC(NC(C)=O)(C(=O)OCC)C(=O)OCC -7.56%, C=CCN(C(=O)Nc1ccc2oc(C)nc2c1)c1ccccc1 14.4%, CN(C)CCOc1cccc(Br)c1 2.94%, O=C(OCC1OC(Oc2ccc(O)cc2)C(O)C(O)C1O)c1ccccc1 (stereo not drawn) -9.05%, CCOc1ccc(CCNC(=O)COC(=O)c2ccc(F)c(S(=O)(=O)N3CCOCC3)c2)cc1OCC -5.23%, COc1ccccc1C(=O)COC(=O)CNS(=O)(=O)c1ccc(NC(C)=O)cc1 0.54%, CCNS(=O)(=O)c1ccc(CCC(=O)N2CCN(c3cc(Cl)ccc3C)CC2)cc1 -2.62%, COc1ccc(/C=C2\SC(=S)N(CCCC(=O)NC3CCCC3)C2=O)cc1OC -4.95%, CC(=O)n1cc([C@@H]2C=C(C(=O)N3CCN(Cc4ccc5c(c4)OCO5)CC3)O[C@H](OCc3ccc(CO)cc3)C2)c2ccccc21 -9.33%, COc1cccc(N2CC(C(=O)Nc3c(C)cccc3C)CC2=O)c1 (stereo not drawn) -0.66%
